Compound activity: PubChem, National Center for Advancing Translational Sciences (NCATS)
Rows were chosen to be rich in hits. Some 17% of all compounds tested hit in one or more screens of this group.
HepG2 tox – HepG2 cytotoxicity, counter-screen for TGF-b inhibitors | Potency, µM (top dose mostly 46.1 µM), actives largely listed as cytotoxic | 410,000 tested, 0.76% active | AID 588856 | HepG2 CAGA-GFP viability, ATP luminescence, 18 h
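HepG2 CAGA-GFP cells (1000/well, DMEM with 1% FBS) received compound, then TGF-beta at 500 pg/mL final, and were incubated 18 hours at 37 degrees C. Viability was read by CellTiter-Glo luminescence. Media-only wells were set as complete cell-killing and DMSO as no toxicity.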
HT1080 IDH1KD tx – kills HT-1080 cells with IDH1 knockdown; 360,000 tested, 2% active; AID 686971; HT-1080 IDH1 knockdown viability, ATP luminescence, 48 h; Potency, µM (series often up to 46.1 µM), actives largely listed as cytotoxic
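Cytotoxicity counter-line: IDH1KD HT-1080, 48 h, CellTiter-Glo. Curves classed by r2, magnitude and activity.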
HT1080NT lethal – kills 2HG-producing HT-1080-NT fibrosarcoma cells. Potency, µM (titrated, usually from 46.1 µM), most hits filed as cytotoxic. AID 686970. 360,000 tested, 1.6% active. HT-1080-NT fibrosarcoma viability, CellTiter-Glo ATP luminescence, 48 h;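 note: NT is the 2HG producing partner of a matched IDH1 knockdown line; nearly all actives have a fitted effect of over 55% in size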
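Viability of the 2HG-overproducing fibrosarcoma line after 48 hours of compound exposure at 37 degrees C was determined by luminescence with CellTiter-Glo, and concentration-effect curves were then fitted and categorized.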
DT40 TDP1 CPT – growth inhibition of DT40 Tdp1-/-;hTDP1 cells with camptothecin (screen for TDP1 inhibitors); chicken DT40 Tdp1-/-;hTDP1 cells + 20 nM CPT, ATP luminescence, 48 h; Potency, µM (series often up to 46.2 µM), hits mostly inhibitors; 420,000 tested, 12% active; AID 686979; note: nearly all actives have a fitted effect of over 55% in size
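Cell growth measured by CellTiter-Glo luminescence after a minimum 48 h, 37 C compound exposure with 20 nM CPT in Tdp1-knockout DT40 cells stably expressing hTDP1, seeded 400/well; qHTS titration format.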
TGFb SMAD3 inh – blocks TGF-b signaling; HepG2 CAGA-GFP TGF-b/SMAD3 reporter, GFP fluorescence, 18 h; TGF-beta stimulated, 500 pg/mL final; Potency, µM (doses to about 46.1 µM), usual class: inhibitors; 410,000 tested, 1.2% active; AID 588855; note: nearly all actives have a fitted effect of over 65% in size
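HEPG2 CAGA-GFP cells (1000/well, DMEM with 1% FBS) were pre-incubated 2 h at 37 degrees C, given compound by pin tool, then stimulated with TGF-beta at 500 pg/mL final for 18 h before per-cell GFP fluorescence imaging.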
TDP1 cell noCPT – qHTS for Inhibitors of human tyrosyl-DNA phosphodiesterase 1 (TDP1): qHTS in cells in absence of CPT; Potency, µM (top dose mostly 46.2 µM), usual class: inhibitors; DT40 Tdp1-/- hTDP1 cells, no CPT, ATP luminescence, 48 h; AID 686978, 2013; 420,000 tested, 15% active; note: nearly all actives have a fitted effect of over 55% in size
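Readout: luminescence from CellTiter-Glo after 30 min in the dark at RT. Cells: DT40 Tdp1-/- with stable hTDP1, 400/well. Exposure: compounds alone, ≥48 hr, 37 °C.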
A number is an active result; - = inactive; ? = inconclusive; . = no result given; [ ] = remark or other dose. Calls come from the whole dose curve; as a rule, active = well fitted curve in the direction sought with a large enough effect; inconclusive = small, poorly fitted or top-dose-only effect, or another doubt; inactive = no such curve, though single readings can be large; an effect the other way counts as inactive or inconclusive.

SMILES | HepG2 tox | HT1080 IDH1KD tx | HT1080NT lethal | DT40 TDP1 CPT | TGFb SMAD3 inh | TDP1 cell noCPT
Cc1ccc(C(=O)N2c3nc(-c4ccco4)nn3C3(CCCCC3)[C@@H]3CCCC[C@@H]32)cc1 | - | . | . | 16µM | - | 15µM
O=C(Nc1ccncc1)c1cc(S(=O)(=O)N2CCOCC2)ccc1Cl | - | - | - | - | - | -
CCCCOc1ccc(C(=O)N(CC)CC(=O)NCc2cccs2)cc1 | - | - | - | ? | - | ?
COc1ccc(OC)c(/C=N/c2c(-c3ccc(O)c(OC)c3)nc3ccccn23)c1 | - | - | - | - | - | -
CCNC(=O)C(=O)N/N=C/c1cc([N+](=O)[O-])ccc1O | - | ? | - | 14.6µM | - | ?
CCCC(=O)N1CCN(c2nnc(-c3ccccc3)c3ccccc23)CC1 | - | - | - | - | - | -
Cc1c(N=Cc2ccco2)c(=O)n(-c2ccccc2)n1C | - | - | - | - | - | -
Fc1cccc(CN2CCN(c3nc4nonc4nc3NC3CC3)CC2)c1 | - | - | - | - | - | 23µM
COc1ccc(C(=O)N/C(=C/c2ccco2)C(=O)NC2CCS(=O)(=O)C2)cc1 (stereo unspecified) | - | - | - | - | - | -
COc1ccc(/C=C/C(O)=C2/C(=O)N(C)C3(C)CC2c2ccccc2O3)cc1 (stereo unspecified) | - | ? | ? | 23µM | - | 21µM
S=C(NCCc1ccccc1)Nc1ccc(Br)cc1 | - | - | - | ? | ? | 23µM
O=C(COC(=O)C1CCC1)NCCc1ccc(Cl)cc1Cl | - | - | - | - | - | -
O=c1c2ccccc2sn1-c1cc(S(=O)(=O)N2CCOCC2)ccc1N1CCCC1 | - | ? | ? | 5.8µM | - | 11.6µM
Cc1cc(C)c(C(=O)N2CCCC(N3CCN(c4ccc(F)cc4)CC3)C2)o1 (stereo unspecified) | - | - | - | ? | - | 16µM
CCN1CCN(c2nc3ccccc3nc2NS(=O)(=O)c2ccc(NC(C)=O)cc2)CC1 | - | - | - | - | - | -
COc1ccccc1-c1ccnc2c(-c3ccc(Br)cc3)c(C)nn12 | - | . | . | - | ? | -
CCc1nc2ccc(C(=O)NC3CCN(Cc4ccccc4)CC3)cn2c1N(C)Cc1cccs1 | - | ? | ? | ? | ? | 16µM
O=C(CSc1ccncc1)Nc1ccc2ccccc2c1 | - | - | - | - | - | -
CCOC(=O)c1c(Nc2ccc(O)cc2)nnc(-c2ccccc2)c1-c1ccccc1 | - | . | . | ? | - | ?
CC(=O)c1cccc(OCc2cc(C(=O)N3CC4C[C@@H]5CC3C[C@H](C4)C5)no2)c1 | - | - | - | 2.6µM | ? | 1.5µM
COc1ccc(S(=O)(=O)N2CCCCC2c2cc(C(=O)Nc3ccc4c(c3)OCO4)no2)cc1 (stereo unspecified) | - | ? | - | 18µM | - | 15µM
CN1CCN(C(=O)c2cc3nc(-c4ccco4)cc(C(F)(F)F)n3n2)CC1 | - | - | - | - | - | -
CCN(c1ccccc1)S(=O)(=O)c1ccc(C(=O)Oc2ccc(C(C)=O)cc2)cc1 | - | - | - | - | - | -
Cc1cc(Br)cc2c1N(C)C(=O)C2(c1ccc(O)cc1)c1ccc(O)cc1 | - | ? | ? | - | ? | -
C=C1C2CC[C@@]3(C)C(c4ccoc4)OC(=O)C[C@@]13OC1CC(OC(C)=O)C(C)(C)C(CC(=O)OC)[C@@]12C (stereo partly specified) | . | . | . | 13µM | . | 11.6µM
CCn1c(C)nc2cc(S(=O)(=O)C(F)(F)F)ccc21 | - | - | - | ? | - | 16µM
Cc1cccc(Nc2c3c(nc4ncnn24)CCC3)c1 | - | - | - | - | - | ?
CCOC(=O)N1CCN(Cc2nc3cc(NC(=O)C(C)C)ccc3n2C)CC1 | - | - | - | - | - | -
